Source: PubChem BioAssay AID624173 (National Center for Advancing Translational Sciences (NCATS), 2012)
Out of some 410,000 compounds screened, about 490 (0.12%) were called active. Not shown: some 1% with an inconclusive outcome. For the sample, actives were picked, then their nearest neighbours and some compounds at random. Unmarked numbers belong to inactive results. The call rests on the fitted dose curve; in most records, active means well fitted inhibition curve with a large enough effect; inconclusive means small, poorly fitted or top-dose-only effect; inactive means flat fitted curve, though single readings scatter.

Molecular target: pyruvate kinase (Trypanosoma brucei) (UniProt Q57TT1)
Assay: qHTS of Trypanosoma Brucei Inhibitors; further: nearly all actives have a fitted effect of over 50% in size
Conditions: TbPYK enzyme, Kinase-Glo Plus ATP luminescence, 45 min; series mostly up to 76.8 µM; activity, negative = inhibition: at the top concentration
Excerpt: Members of the Trypanosomatidae family of parasitic protozoans cause a spectrum of diseases throughout the tropical and subtropical world. Sleeping sickness, caused by two subspecies of Trypanosoma brucei, is endemic to areas of sub-Saharan Africa, while Chagas' disease, a manifestation of Trypanosoma cruzi infection, is prevalent throughout Central and South America. In addition, many species of Leishmania are responsible for a range of cutaneous and visceral diseases, causing ulcers, destructive lesions and kalaazar, a lethal infection of the viscera. These diseases cause severe public health and economic burdens on populations that are often already caught in a tragic cycle of poverty, poor nutrition and disease. Collectively, parasites of the trypanosomatid family infect 30 million people worldwide (~500 million live in endemic areas), and account for ~130K deaths annually. Existing treatments have developed little in the past 50 years, and suffer from toxicity, poor efficacy and resistance; the goal of this project is to develop lead drugs that will be suitable for entry into pre-clinical trials.
Glycolysis in axenically cultured T. cruzi, representing the intracellular pathogenic stage, is also essential for these parasites. {Engel, 1987} This project aims to discover and optimize selective inhibitors of the glycolytic enzyme pyruvate kinase (PYK) from Trypanosoma brucei, the parasite that causes sleeping sickness. […] Trypanosomatid PYKs show significant differences from their human counterparts including only 47-50% sequence identity and different allosteric and activation properties.{Callens, 1992} To this end, a qHTS was done against the MLSMR to discover inhibitors.
NIH Molecular Libraries Probe Production Network [MLPCN]
NIH Chemical Genomics Center [NCGC]
PI Name: Malcolm Walkinshaw, University of Edinburgh
2 uL of TbPYK/substrate buffer (columns 1-3, 5-48) are dispensed into Greiner white solid bottom 1536-well assay plates; column 4 receives only TEA buffer as 0x TbPYK controls. Compounds are then transferred via Kalypsys pin tool equipped with 1536-pin array (10 nL slotted pins, V&P Scientific, San Diego, CA). Following addition of compound, 2 uL of ADP (130 uM final concentration, all columns) is added to initiate the reaction. The plates are then incubated at room temperature for 45 minutes. Kinase-Glo Plus reagent is added (3 uL) and plates incubated for 10 minutes, before being transferred to a ViewLux high-throughput CCD imager (PerkinElmer) wherein single end-point measurements of luminescence are acquired using a clear filter. All reagents are diluted in an assay buffer consisting of 50 mM TEA (pH 7.2), 100 mM KCl, 10 mM MgCl2, 0.05% BSA and 0.01% Tween-20.
All screening operations will be performed on a fully integrated robotic system (Kalypsys, San Diego, CA) containing one RX-130 and two RX-90 anthropomorphic robotic arms (Staeubli, Duncan, SC). Library plates will be screened starting from the lowest and proceeding to the highest concentration. Vehicle-only plates, with DMSO being pin-transferred to columns 5-48, will be inserted uniformly at the beginning and the end of each library in order to monitor and record any shifts in the background, which can be affected by reagent dispensers or loss in enzyme activity over time. Screening data will be corrected, normalized, and concentration-effect relationships will be derived by using publicly-available curve fitting algorithms developed in-house (http://ncgc.nih.gov/pub/openhts).
On the % scale 0 is the no-effect control and ±100 the full control effect; potency means the concentration at half of the fitted maximal effect.

SMILES	activity, negative = inhibition	Potency
CS(=O)(=O)N1CCC2(CC1)CN(c1ccncc1)C2	0.147%	–
CCC(C)[C@@H](N)C(=O)O (stereo partly drawn)	-1.56%	–
CC[C@]1([C@H]2O[C@@H]([C@@H]3O[C@](O)(CO)[C@@H](C)C[C@H]3C)C[C@H]2C)CC[C@@H]([C@]2(C)CC[C@@]3(C[C@@H](O)[C@@H](C)[C@@H]([C@H](C)[C@H](OC)[C@H](C)C(=O)O)O3)O2)O1	-3.98%	–
O=C(N/N=C/c1ccc([N+](=O)[O-])o1)c1cc([N+](=O)[O-])cc([N+](=O)[O-])c1O	-7.27%	–
COc1ncc2nc(-c3ccc(Cl)cc3)c(=O)n(-c3ccccc3)c2n1	1.82%	–
O=C(Nc1cccc(F)c1)N1CC2(CCN(C(=O)c3csnn3)CC2)C1	0.268%	–
COc1ccc(-n2c(-c3ccc(Cl)cc3)n[nH]c2=S)c(OC)c1	–	5.62 µM (active)
COc1cc([C@@H]2c3cc4c(cc3[C@@H](O[C@@H]3O[C@@H]5CO[C@@H](C)O[C@H]5[C@H](O)[C@H]3O)[C@H]3COC(=O)[C@H]23)OCO4)cc(OC)c1OP(=O)(O)O	4.69%	–
c1ccc2sc(SNC3CCCCC3)nc2c1	-21.1%	–
COc1ccc(OC)c([C@H](O)CNC(=O)CN)c1	4.52% [at 33.2 µM]	–
C=C1C(=CC=C2CCC[C@]3(C)[C@@H]([C@H](C)C=C[C@H](C)C(C)C)CC[C@@H]23)C[C@@H](O)C[C@@H]1O	-15.1%	–
COc1ccc(S(=O)(=O)NCC(c2ccc(N(C)C)cc2)N2CCCC2)cc1 (stereo not drawn)	-3.6%	–
C[C@@H]1C[C@H]2[C@@H]3C[C@H](F)C4=CC(=O)C=C[C@@]4(C)[C@]3(F)[C@H](O)C[C@]2(C)[C@@]1(O)C(=O)CO	8.35% [at 33.2 µM]	–
CC(=O)N1CCC2(CCCN(Cc3ccccc3)C2)CC1	0%	–
O=C(c1cccc(F)c1)N1CCC2(CC1)CCN(c1ccccc1)CC2	5.12%	–
CS(=O)(=O)N1CCC2(CC1)CN(Cc1cc(C(F)(F)F)cc(C(F)(F)F)c1)C2	7.42%	–
CC(=O)OC[C@H]1O[C@@H](O[C@H]2[C@H](O)[C@@H](OC(=O)c3ccccc3C(=O)O)[C@H](O)O[C@@H]2COC(C)=O)[C@H](O)[C@@H](OC(=O)c2ccccc2C(=O)O)[C@@H]1O	0.513%	–
COc1cc2c(cc1OC)CC(=O)N(CCCN(C)C[C@H]1Cc3cc(OC)c(OC)cc31)CC2	5.47%	–
c1ccc(N2CC[C@@]3(CCCNC3)C2)nc1	-8.65%	–
O=C(c1cc(C(F)(F)F)cc(C(F)(F)F)c1)N1CCC2(CC1)CN(c1ccncc1)C2	0.607%	–
O=C(c1cnccn1)N1CCC2(CCCN(Cc3ccccc3)C2)CC1	-4.69%	–
O=P(O)(O)OC[C@H](O)CO	-9.47%	–

SMILES	activity, negative = inhibition	Potency
COc1ccc(Cn2ccn(CC(=O)Nc3cc(C)ccc3C)c(=O)c2=O)cc1	2.7%	–
OCC(CO)NC1C[C@](O)(CO)[C@@H](O)[C@H](O)[C@H]1O (stereo partly drawn)	-1.52%	–
CN1C(=O)C[C@H](c2ccccc2)C1=O	-4.61%	–
CC(C)NC(=O)N1CC[C@@]2(CCCN(C(=O)c3ccco3)C2)C1	-8.63%	–
NCCCCC(N)C(=O)O (stereo not drawn)	-0.921%	–
O=C(Nc1cccc(F)c1)N1CC2(CCN(C(=O)c3cnccn3)CC2)C1	-8.59%	–
COCC(=O)N1CCC2(CCCN(c3ccccc3)C2)CC1	-0.308%	–
Cn1c(=O)c(-c2ccccc2)nc2cnc(N3CCNCC3)nc21	0%	–
Cc1nnc(SCC(=O)NNC(=O)c2ccc(Cl)cc2)n1CC1CCCO1 (stereo not drawn)	-19.4%	–
Cc1ccc(NC(=O)Cn2c(=O)n(-c3ccccc3)c(=O)c3c4c(sc32)CCCC4)cc1	8.83%	–
Cc1ccc(S(=O)(=O)NC(=O)NN2C[C@H]3CCC[C@@H]3C2)cc1	1.84% [at 33.2 µM]	–
COc1ccccc1CN1CC2(CCN(S(=O)(=O)c3ccccc3)CC2)C1	0.687%	–
Cc1ccc(C)c2c1cc(C)c1nnc(SCC(=O)Nc3cccc(C(=O)O)c3)n12	–	6.31 µM (active)
CC[C@]1(C)CC(=O)NC1=O	4.41%	–
COc1ccc(Cl)cc1NC(=O)CCn1c(=O)c2cccn2c2ccccc21	-6.83%	–
Cc1cccc(C)c1NC(=O)NC1=CCCN1C	8.65%	–
CC(C)Cn1c(=O)c2ccccc2n2c(-c3cccc(Cl)c3)nnc12	-6.77%	–
S=c1[nH]nc(-c2ccc(Cl)cc2)n1CC1CCCO1 (stereo not drawn)	–	10 µM (active)
O=C1C(c2[nH]c3ccccc3c2O)=Nc2ccccc21	3.08%	–
Cc1ccc(Cc2c(-c3ccco3)nc3ccc(Cl)cn23)cc1	–	22.4 µM (active)
CC(C)CC1C(=O)N2CCCC2C2(O)OC(NC(=O)C3CC4c5cccc6[nH]cc(c56)CC4N(C)C3)(C(C)C)C(=O)N12 (stereo not drawn)	1.74%	–
